The values that follow come from PubChem BioAssay (NCI).

Several values for one entry are separate records, joined by “and”; a condition that tells them apart may be missing. Equal values may be shown once. Compounds without any hit were thinned out: in the full panel of roughly 83,000, 20% have a hit.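 Step 1: grow cells in 96-well plates. Step 2: add test compound at a single concentration. Step 3: incubate 48 h. Step 4: record percent growth.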 A number with no mark means an inactive call. Activity calls are given as the source filed them.

The subject of one experiment is SNB-19 CNS. The experiment is described as follows: NCI-60 one-dose screen, 48 h (100 = growth as untreated, 0 = no growth, -100 = all killed). Particulars: 10 µM. The procedure: Growth inhibition of the SNB-19 human tumor cell line is measured as a screen for anti-cancer activity. Cells are grown in 96 well plates and exposed to the test compound for 48 hours. Compounds are tested at a single concentration, which is 10^-5 M for most compounds. The reported endpoint is percent growth (GI% or GIPRCNT), where numbers from 0 - 100% represent growth inhibition, and numbers from -100% - 0 represent cell death. For example, a value of 40 represents 60% growth inhibition. A value of 0 means no net growth occurred over the course of the experiment. A value of -40 indicates 40% of cells at the beginning of the experiment died by the end of the experiment. A value of -100 means all cells are dead at the end of the experiment.
NCI-60 Human Tumor Cell Lines Screen was performed using the standard one-dose NCI protocol, which is described in more detail at https://dtp.cancer.gov/discovery_development/nci-60/default.htm.
Compounds with GIPRCNT values below 10 were considered active. Activity score was based on GIPRCNT using the following formula: […]
Score is 0 for GIPRCNT values of 100 or above, 50 for GIPRCNT values of 0, and 100 for GIPRCNT values of -100.
Regarding `CC(=O)/C=C/c1ccc(N(CCO)Cc2ccc(C(C)(C)C)cc2)cc1`, the growth was 102%.

The same experiment, now with this note: 10 µM unless noted.
Take `Cn1cc2c(=O)nc3c(-c4nc5ccccc5[nH]4)n[nH]n3c2n1`: the growth was 95.8%.

`COc1ccc(Oc2nc(Nc3ccc(N4CCOCC4)cc3)ncc2NC(=O)c2cccc(C(F)(F)F)c2)cc1`: the growth was 87.5%.

Take `C[C@@H]1CC[C@@H]2[C@@H]1[C@H](OC(=O)/C=C/c1ccccc1)[C@]1(c3ccccc3)C[C@@H](NC(=O)CO)[C@@]2(C)O1`: the growth was 96.2%.

Regarding `O=C(N=Nc1c(O)[nH]c2ccccc12)Nc1ccccc1Cl`, the growth is 91.1%.

For the compound `N#C/C(=C\c1ccccc1Cl)c1cc2ccccc2[nH]1`, the growth was 93.1%.

In the case of `O=C(Nc1ccccc1C(=O)N/N=C(\c1ccccc1)c1ccccn1)c1ccccc1`, the growth is 27.9%.

Take `CN(Cc1ccccc1)c1nc(Cl)c(C2CC(c3ccc4c(c3)OCO4)=NN2c2cc(Cl)cc(Cl)c2)s1` (stereo not given): the growth is 106%.

On to `N#Cc1cc(-c2ccnc(Nc3ccc(NC(=O)CCl)cc3)n2)ccc1N1CCCC1`, for which the growth was 5.98% (active).

Regarding `CCCCn1c(C(=O)c2c[nH]c3ccccc23)n[nH]c1=S`, the growth is 100%.

Turning to `COc1c(O)c(O)cc2c3c(oc12)CC(c1ccc2c(c1)OCO2)CC3=O` (stereo not given), the growth was 77.8%.

For the compound `N#Cc1ccccc1OCC(=O)Nc1nc2c(s1)COc1ccccc1-2`, the growth was 102%.

Turning to `COc1ccc(-c2cc(=O)c3c(O)cc(O)cc3o2)cc1`, the growth is 105% and 83.4%.

Consider `CCCn1nc(C(=O)N2CCCCC2)c2c1CCC(N1CCC(c3ccncc3)CC1)C2` (stereo not given), for which the growth was 102%.

On to `CC[C@H](C)[C@H](NC(=O)[C@@H](N)CCC(N)=O)C(=O)N[C@@H](Cc1ccc(O)cc1)C(=O)N[C@@H](CCCCN)C(=O)N[C@@H](CCCCN)C(=O)N[C@@H](Cc1ccc(O)cc1)C(=O)N[C@@H](CCCNC(=N)N)C(=O)N[C@H](C(=O)N[C@@H](Cc1c[nH]c2ccccc12)C(=O)N[C@@H](Cc1ccc(O)cc1)C(=O)N[C@@H](CCCNC(=N)N)C(=O)N[C@@H](CCCCN)C(=O)N[C@@H](C)C(=O)N[C@@H](Cc1c[nH]c2ccccc12)C(=O)N[C@@H](CCCCN)C(=O)N[C@H](C(=O)N[C@@H](CC(C)C)C(=O)NCC(=O)N[C@@H](CCCCN)C(=O)N[C@H](C(N)=O)C(C)C)C(C)C)[C@@H](C)O`, for which the growth was 49.3%.

For the compound `CN(Cc1ccccc1)c1nc(Cl)c(C2CC(c3ccc(F)cc3)=NN2C=O)s1` (stereo not given), the growth is 98.1%.

As to `N#CC1C(=O)c2ccccc2C1c1ccccc1` (stereo not given), the growth was 97.1% and 98.5%.

Consider `CCN(CC)CC#CCOC(=O)[C@]1(C)CCC[C@]2(C)c3ccc(C(C)C)cc3CC[C@@H]12`, for which the growth is 92%.

Consider `O=C(NCc1cccnc1)/C(=C\c1ccc(Br)cc1)S(=O)(=O)c1ccccc1`, for which the growth was -2.37% (active).

Consider `CCCCC1COc2cccc3c2N1C=C/C3=C\C(=O)N(C)c1cccc(Cl)c1` (stereo not given), for which the growth is 91.5%.

On to `O=C(CN1C(=O)S/C(=C\C(Cl)=C\c2ccccc2)C1=O)NCCCn1ccnc1`, for which the growth is 57.5%.

With `CC(=O)c1c(C)nc2ccccc2c1/C=C/c1cccc(C)c1`, the growth was 74.1%.

Turning to `CN(C)C(=O)c1cc2cnc(Nc3ccc(-c4csc5c(=S)cc(N6CCOCC6)oc45)cc3)nc2n1C1CCCC1`, the growth is 10.6%.

On to `COC(=O)/C=C1/SC(N2N=C(c3cccs3)CC2c2ccc(F)cc2)=NC1=O` (stereo not given), for which the growth is 76.4%.

`CN(C)CCCn1c2c(c3ccc(N4CCNCC4)cc3c1=O)C(=O)c1ccccc1-2`: the growth was -13.9% (active).

For `OCCN1CCN(c2cc(-c3cccc(OC(F)(F)F)c3)nc3ccc(N4CCCC4)cc23)CC1`, the growth was 74.1%.

In the case of `COc1ccc(C2Nc3nc(SC)nc(N)c3N=C3c4ccccc4CCC32)cc1` (stereo not given), the growth is 104%.

For `N#Cc1c(N)nnn1Cc1cc(=O)oc2ccc(O)cc12`, the growth was 102%.

Turning to `Cc1ccc(NC(=O)N/C(N)=N/c2nc(=O)c3ccccc3s2)cc1`, the growth is 93%.

As to `CC(=O)N1N=C(c2ccc(F)cc2)CC1c1sc(N(C)Cc2ccccc2)nc1Cl` (stereo not given), the growth is 101%.

On to `Cc1cnc(C(=O)NNc2nc3sc4c(c3c(=O)[nH]2)C(C)CCC4)cn1` (stereo not given), for which the growth was 22.3%.

Take `O=C(NCCCN1CCCCC1)c1ccc(-c2nc3ccc4[nH]ncc4c3c3c2CCCC3)cc1`: the growth is 78.2%.

As for `Cc1ccc(S(=O)(=O)OC[C@@]2(C)CC[C@]3(C)CC[C@]4(C)C(=C3C2)C=C[C@@H]2[C@@]3(C)CCCNC(C)(C)[C@@H]3CC[C@]24C)cc1`, the growth was 47.8%.

`O=C(N/N=C/c1ccc(O)cc1O)c1cccc(Nc2ccnc(C(F)(F)F)c2)c1`: the growth is 35.5%.

For the compound `Cc1ccc(-c2nc3nc(-c4ccccc4)nc(N4CCN(S(=O)(=O)c5ccccc5)CC4)c3o2)cc1`, the growth is 32.9%.

In the case of `Cc1cccc(Cc2cnc(NC(=O)CCCOc3ccc(Cl)cc3)s2)c1`, the growth was 27.6%.

For the compound `COCCOc1cc2ncnc(N3CCN(S(=O)(=O)c4ccccc4Cl)CC3)c2cc1OCCOC`, the growth was 86.1%.

For the compound `Cc1nc2sc(C(=O)Nc3cccc4ccccc34)c(N)c2cc1C(=O)/C=C/c1ccccc1`, the growth is -27.1% (active).

With `C=C(C)[C@@H]1CC[C@]2(C(=O)N3CCN(C)CC3)CC[C@]3(C)[C@H](CC[C@@H]4[C@@]5(C)CC(CCCNC(C)=O)(CCCNC(C)=O)[C@H](OC(C)=O)C(C)(C)[C@@H]5CC[C@]43C)[C@@H]12`, the growth is 99%.

The experiment is the same for the next values; noted with them: 100 µM.
Regarding `CC(=O)/C=C/c1ccc(N(CCO)Cc2ccc(C(C)(C)C)cc2)cc1`, the growth was -89.9% (active).
